Experimental data as given in PubChem BioAssay (EPA / NIEHS).
Records with an inconclusive call do not appear. The source made the active and inactive calls. How the source made its calls, unless noted: active means hit-call score of the fitted dose curve at least 0.9, where 1 is the maximum; inactive means score below 0.9.

What was measured:
[1] = CCTE_Shafer_MEA_dev_burst_duration_mean: CCTE's Neural Network Formation Assay for Mean Burst Duration, Shafer Lab (AID 2284045);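 further: curve fitted for loss meaning shorter burst duration than DMSO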
In short: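 Primary rat cortical neurons on 48-well 16-electrode MEA plates, exposed from day 0 with renewal at DIV 5 and 9; spontaneous activity recorded on days 5, 7, 9, 12. Well-mean burst duration across bursting electrodes, collapsed as trapezoidal AUC; DMSO baseline.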

[2] = CCTE_Shafer_MEA_dev_inter_network_spike_interval_mean: CCTE's Neural Network Formation Assay for Mean Inter-network Spike Interval, Shafer Lab (AID 2284047);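 further: potency for a decrease in mean inter-network spike interval below DMSO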
In short: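 Compound was given at plating to primary rat cortical neurons and renewed with full medium changes on DIV 5 and 9. Extracellular activity was recorded on days 5, 7, 9, 12; AUC values were fitted for loss relative to DMSO control.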

[3] = CCTE_Shafer_MEA_dev_network_spike_number: CCTE's Neural Network Formation Assay for Number of Network Spikes, Shafer Lab (AID 2284048);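 further: synchronized bursts across electrodes counted on days 5 7 9 12 and integrated as AUC; fit as a loss of signal meaning fewer network spikes than DMSO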
In short: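 Primary rat cortical neurons on PEI/laminin 48-well MEA plates, dosed from plating day 0 for 12 days, renewed at DIV 5 and 9. Network spike counts recorded DIV 5, 7, 9, 12, collapsed as trapezoidal AUC; DMSO baseline.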

[4] = CCTE_Shafer_MEA_dev_network_spike_peak: CCTE's Neural Network Formation Assay for Mean Number of Electrodes in Network Spike, Shafer Lab (AID 2284049);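 further: fitted for loss of signal meaning fewer electrodes in network spikes than DMSO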
In short: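 Network-spike peak electrode count from recordings on days 5, 7, 9 and 12 was combined as trapezoidal area under the curve. Rat cortical cultures were treated continuously from plating, with compound renewed at each feed (DIV 5, 9); fits versus DMSO.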

[5] = CCTE_Shafer_MEA_dev_spike_duration_mean: CCTE's Neural Network Formation Assay for Mean Spike Duration, Shafer Lab (AID 2284051);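 further: mean network spike duration pooled as area under curve over DIV 5 to 12 recordings; potency for a decrease in mean network spike duration versus DMSO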
In short: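 With DMSO as baseline, loss of mean network spike duration was scored from extracellular recordings of rat cortical neurons on MEA plates. Exposure spanned plating to DIV 12; the four recording days were collapsed into one AUC value.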

[6] = CCTE_Shafer_MEA_dev_network_spike_duration_std: CCTE's Neural Network Formation Assay for Standard Deviation of Network Spike Duration, Shafer Lab (AID 2284052);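 further: area under curve of spike duration SD across recording days 5 to 12; hits are decreases in network spike duration SD versus DMSO vehicle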
In short: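 Developing networks of rat cortical neurons were exposed over twelve days in vitro on 48-well MEA plates. Trapezoidal AUC of recordings (DIV 5–12) was analysed for signal loss relative to DMSO vehicle.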

[7] = CCTE_Shafer_MEA_dev_per_network_spike_spike_number_mean: CCTE's Neural Network Formation Assay for Mean Number of Spikes in a Network Spike, Shafer Lab (AID 2284053);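 further: fitted as decrease in spikes per network spike relative to DMSO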
In short: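 First, rat cortical cells (1.5 x 10^5/well) were seeded onto MEA wells; second, dosing began at plating and was refreshed on DIV 5 and 9; finally, network-spike spike counts across DIV 5–12 were summarized as AUC.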

[8] = CCTE_Shafer_MEA_dev_per_network_spike_spike_percent: CCTE's Neural Network Formation Assay for Percent of Spikes in a Network Spike, Shafer Lab (AID 2284054)
In short: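 Rat primary cortical neurons were grown on 48-well MEA plates (16 electrodes/well), exposed from plating day 0 through day 12, with treatment renewed on DIV 5 and 9. Percent of spikes within 0.05 s network-spike peaks was measured, summarised as AUC across days 5, 7, 9, 12.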

[9] = UKN5_HCS_SBAD2_cell_viability: Viability Assessment in the University of Konstanz (UKN) Leist Lab Neurite Outgrowth Assay in human iPSC-derived immature Dorsal Root Ganglia Neurons (UKN5) (AID 2284056)
In short: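 iPSC-derived immature peripheral neurons (SBAD2) seeded on Matrigel with CHIR99021, SU5402 and DAPT, dosed 1 h later for 24 h. Viability from Hoechst H-33342 and calcein-AM live staining, high-content imaging; bidirectional fit versus DMSO.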

[10] = CCTE_Shafer_MEA_dev_LDH: CCTE's Lactate Dehydrogenase Assay for Cytotoxicity in the Neural Network Formation Assay, Shafer Lab (AID 2284068; active means hit-call score of the fitted dose curve at least 0.9, where 1 is the maximum;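 further: exposure for twelve days from plating with re-dosing on DIV 5 and 9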)
In short: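 Developing rat cortical networks on MEA plates are exposed to compound for 12 days from plating. LDH activity is measured spectrophotometrically, with DMSO as baseline.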

[11] = CCTE_Shafer_MEA_acute_AB: CCTE's Alamar Blue Assay for Cytotoxicity in the Neural Acute Assay, Shafer Lab (AID 2284069; active means hit-call score of the fitted dose curve at least 0.9, where 1 is the maximum;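 further: active compounds lower the viability signal compared with DMSO wells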)
In short: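 Cytotoxicity endpoint for acute MEA exposures of primary rat cortical neurons on day 13 or 15. Resazurin reduction is read fluorescently at 544/590 nm, with DMSO as the negative-control baseline.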

[12] = UKN5_HCS_SBAD2_neurite_outgrowth: University of Konstanz (UKN) Leist Lab Neurite Outgrowth Assay in human iPSC-derived immature Dorsal Root Ganglia Neurons (UKN5) (AID 2284070); conditions: actives raise or lower the signal
In short: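 Read-out: calcein-AM-stained neurite area by high-content imaging, Hoechst H-33342 for viability, after 24 h exposure of iPSC-derived immature dorsal root ganglia neurons. Activity fitted in both directions relative to DMSO baseline.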

[13] = CCTE_Shafer_MEA_dev_AB: CCTE's Alamar Blue Assay for Cytotoxicity in the Neural Network Formation Assay, Shafer Lab (AID 2284083; active means hit-call score of the fitted dose curve at least 0.9, where 1 is the maximum;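 further: resazurin reduction fluorescence as viability of cultured neurons; twelve days of exposure from plating with re-dosing on DIV 5 and 9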)
In short: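 Cytotoxicity companion to the developmental MEA: primary rat cortical neurons, 12-day exposure starting day 0, compound refreshed DIV 5 and 9; resazurin fluorescence, fitted against DMSO vehicle.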

[14] = CCTE_Shafer_MEA_acute_LDH: CCTE's Lactate Dehydrogenase Assay for Cytotoxicity in the Neural Acute Assay, Shafer Lab (AID 2284086; active means hit-call score of the fitted dose curve at least 0.9, where 1 is the maximum;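 further: active means LDH release rises above DMSO vehicle level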)
In short: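 Rat cortical neurons cultured on microelectrode arrays; baseline 40-min recording, compound added, second 40-min recording; medium then sampled for released LDH (colorimetric kit, 490 nm). DMSO = negative control.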

[15] = CCTE_Shafer_MEA_dev_mutual_information_norm: CCTE's Neural Network Formation Assay for Mutual Information Normalization, Shafer Lab (AID 2284091);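 further: mutual information between electrodes summarised as area under curve across four recording days; potency is for a decrease in mutual information relative to DMSO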
In short: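 Primary rat cortical neurons on PEI-coated 48-well MEA plates, 1.5 x 10^5 cells/well, exposed from day 0 through day 12 with re-dosing at DIV 5 and 9. Mutual information between electrodes recorded days 5, 7, 9, 12; trapezoidal AUC, loss-of-signal fit versus DMSO.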

[16] = CCTE_Shafer_MEA_dev_correlation_coefficient_mean: CCTE's Neural Network Formation Assay for Mean Correlation Coefficient, Shafer Lab (AID 2284093);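 further: well mean pairwise spike train correlation integrated as AUC over recording days 5 to 12; potency fitted for loss of correlation relative to DMSO vehicle wells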
In short: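 Extracellular firing from rat cortical networks on 48-well MEAs, DMSO-referenced, negative fitting direction. Compound present from plating to DIV12; mean pairwise correlation per well integrated over DIV5–12 recordings by trapezoidal AUC.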

[17] = UKN2_HCS_IMR90_neural_migration: University of Konstanz (UKN) Leist Lab Neural Crest Cell Migration Assay in human induced IMR90 Pluripotent Stem Cells (UKN2) (AID 2284204); conditions: actives raise or lower the signal
In short: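 iPSC-derived IMR90 neural crest cells seeded around stoppers on PLO/laminin/fibronectin; migration started in N2-S medium with EGF/FGF, compounds added after 24 h for 24 h. Migration into cell-free area imaged after calcein-AM/Hoechst staining; bidirectional fit versus DMSO.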

[18] = UKN4_HCS_LUHMES_neurite_outgrowth: University of Konstanz (UKN) Leist Lab Neurite Outgrowth Assay in human LUHMES cells (UKN4) (AID 2284206); conditions: actives raise or lower the signal
In short: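 Day 0 switch to differentiation medium; day 2 replate (30000 cells/well) without cAMP and GDNF; compounds added 30 min–2 h later. At 23.5 h, 30 min calcein-AM/H-33342 live stain, then imaging.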

[19] = IUF_NPC1b_proliferation_BrdU_72hr: Leibniz Research Institute for Environmental Medicine (IUF) 72-hour Neural Progenitor Cell Bromodeoxyuridine (BrdU) Proliferation Assay (NPC1b) (AID 2284207)
In short: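 BrdU luminescence ELISA quantified DNA synthesis over the last 16 h of a 72 h exposure, fitted against DMSO. Primary hNPC spheres from gestational week 16-19 cortex grown with EGF/FGF at 37C, pH 7.2-7.6.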

[20] = IUF_NPC1a_proliferation_area_72hr: Leibniz Research Institute for Environmental Medicine (IUF) 72-hour Neural Progenitor Cell Proliferation Area Assay (NPC1a) (AID 2284208)
In short: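 Read-out: increase in sphere area over 72 h by automated phase-contrast imaging, fitted in positive direction versus DMSO baseline. One hNPC sphere (0.25-0.35 mm) per well in EGF/FGF medium; growth-factor withdrawal served as positive control.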

[21] = IUF_NPC1_viability_72hr: Viability Assessment at 72 hours in the Leibniz Research Institute for Environmental Medicine (IUF) Neural Progenitor Cell Proliferation Assay (NPC1) (AID 2284209)
In short: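 hNPC spheres, 1/well, EGF+FGF medium, 37C/5% CO2; dosed day 0, 72 h, no re-dosing. Resazurin reduction (alamar blue) fluorescence; DMSO = negative control/baseline; growth-factor-free wells as positive control.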

[22] = CCTE_Mundy_HCI_Cortical_Synap_Neur_Matur_NeuriteSpotCountPerNeuriteLength: CCTE's Synaptogenesis and Neurite Maturation Assay in rat cortical cells for Neurite Spot Count per Neurite Length, Mundy Lab (AID 2284210)
In short: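 Rat primary cortical cultures, AraC added at DIV 5 to suppress glia; chemical exposure from DIV 7 to DIV 12. Fixed cells stained for MAP2 and synaptophysin plus Hoechst; synaptophysin puncta per neurite length quantified by high-content imaging, relative to DMSO.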

[Cd+2].[Cl-].[Cl-]
AC50 [1]: 0.387 µM (active)
AC50 [2]: 0.014 µM (active)
AC50 [3]: 0.299 µM (active)
AC50 [4]: 0.208 µM (active)
AC50 [5]: 0.119 µM (active)
AC50 [6]: 0.0239 µM (active)
AC50 [7]: 0.26 µM (active)
AC50 [8]: 0.585 µM (active)
AC50 [9]: 50 µM (active)
AC50 [10]: 1.51 µM (active)
outcome [11]: inactive
AC50 [12]: 50 µM (active)
AC50 [13]: 1.21 µM (active)
outcome [14]: inactive
AC50 [15]: 0.178 µM (active)
AC50 [16]: 0.609 µM (active)
AC50 [17]: 0.88 µM (active)
AC50 [18]: 6.25 µM (active)
AC50 [19]: 6.45 µM (active)
outcome [20]: inactive
outcome [21]: inactive
outcome [22]: inactive
